# Article PMC5540273 (PLoS ONE, 2017)
# Key:
# Settings in all cases: concentration: 1 μM, replicates: in singlicate; n = 1
# [1] = tested on: ULK2
# [2] = tested on: ULK3
# [3] = tested on: T1, VEGFR2
# T1 construct: gene KDR
# [4] = tested on: T2, VPS34
# T2 construct: gene PIK3C3
# [5] = tested on: VRK2
# [6] = tested on: WEE1
# [7] = tested on: WEE2
# [8] = tested on: WNK1
# [9] = tested on: WNK2
# [10] = tested on: WNK3
# [11] = tested on: WNK4
# [12] = tested on: T3, YANK1
# T3 construct: gene STK32A
# [13] = tested on: T4, YANK2
# T4 construct: gene STK32B
# [14] = tested on: T5, YANK3
# T5 construct: gene STK32C
# [15] = tested on: T6, YES
# T6 construct: gene YES1
# [16] = tested on: T7, YSK1
# T7 construct: gene STK25
# [17] = tested on: T8, YSK4
# T8 construct: gene MAP3K19
# [18] = tested on: ZAK
# [19] = tested on: ZAP70
# [20] = tested on: T9, p38-alpha
# T9 construct: gene MAPK14
# 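Note: KINOMEscan kinase panel screen.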
SMILES,%Inh [1] [%],%Inh [2] [%],%Inh [3] [%],%Inh [4] [%],%Inh [5] [%],%Inh [6] [%],%Inh [7] [%],%Inh [8] [%],%Inh [9] [%],%Inh [10] [%],%Inh [11] [%],%Inh [12] [%],%Inh [13] [%],%Inh [14] [%],%Inh [15] [%],%Inh [16] [%],%Inh [17] [%],%Inh [18] [%],%Inh [19] [%],%Inh [20] [%]
Cl.O=S(=O)(c1cccc(F)c1)c1ccc(Nc2ncnc3cc(Br)sc23)cc1Cl [GSK306886],0,8,3,0,0,20,9,4,9,0,0,0,0,0,14,30,0,6,0,42
Fc1cccc(COc2ccc(Nc3ncnc4nn5ccccc5c34)cc2Cl)c1 [GW689066],0,2,0,60,28,0,0,0,0,20,23,0,0,6,13,1,3,4,0,11
Fc1ccc(Nc2nccc(-c3c(-c4ccc(Cl)cc4)nn4ncccc34)n2)cc1F [GW829058],100,33,25,5,34,10,2,42,0,41,28,0,4,30,0,0,47,18,13,26
Fc1ccc(-c2ncn(CCCNCc3ccccc3)c2-c2ccncc2)cc1,19,14,0,0,13,0,4,0,0,0,0,17,0,7,17,0,9,10,11,77
Cc1cccc(-c2nc(Nc3ccc4[nH]nnc4c3)c3ccccc3n2)n1 [GW867587],0,0,0,0,20,0,0,0,0,0,0,0,0,1,0,0,0,0,0,0
CN1CCC(n2cnc(-c3ccc(F)cc3)c2-c2ccnc(NC3CCNCC3)n2)CC1 [SB-229482],4,19,0,50,18,0,30,21,0,49,0,0,2,1,0,0,0,4,0,89
O=C(Nc1n[nH]c2nc(-c3ccco3)c(Br)cc12)c1ccc(CN2CCCC2)cc1.O=C(O)[C@H](O)[C@@H](O)C(=O)O [SB-742352],0,27,48,0,0,0,4,0,0,0,0,0,0,0,1,0,49,29,0,0
C[C@H]1CC[C@@H](C(=O)Nc2ccccc2)CN1c1cc(-c2ccc3c(N)n[nH]c3c2)nc(N)n1 [GSK2283293],0,7,0,0,19,11,14,2,0,17,28,13,0,4,10,0,16,2,0,0
c1ccc(-c2ccc3c(-c4ccnc(Nc5ccc6c(c5)OCCO6)n4)cnn3n2)cc1 [GW818941],0,15,9,0,7,2,0,2,0,15,0,0,13,0,5,0,0,10,20,0
O=C(NCCCN1CCCC1=O)c1cnc(NCc2cc(Cl)ccc2Cl)nc1NC1CCNCC1,0,0,0,0,70,0,0,0,0,0,0,1,0,0,0,5,54,0,0,0
